Active and inactive are the calls of the source. How the source made its calls: active means hit-call score of the fitted dose curve at least 0.9, where 1 is the maximum; inactive means score below 0.9.
Tests used:
Conditions in all cases: mRNA level, 48 h; actives raise or lower the signal
[1] = read-out: Peroxisomal acyl-coenzyme A oxidase 1 (ACOX1) gene, ACOX1 (gene 51); assay: LTEA_HepaRG_ACOX1: Life Technologies and Expression Analysis (LTEA) Assay for Peroxisomal acyl-coenzyme A oxidase 1 (ACOX1) gene using HepaRG (AID 2283467)
In short: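 ACOX1 transcript levels were quantified by TaqMan qRT-PCR against three housekeeping genes after 48 h chemical exposure of differentiated human HepaRG cells. Exposure used eight half-log steps topping at 100 uM, 0.5% DMSO vehicle, in duplicate. Bidirectional curve fits were made relative to DMSO.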

[2] = read-out: Alkaline Phosphatase, Placental (ALPP) gene, ALPP (gene 250); assay: LTEA_HepaRG_ALPP: Life Technologies and Expression Analysis (LTEA) Assay for Alkaline Phosphatase, Placental (ALPP) gene using HepaRG (AID 2283468)
In short: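 HepaRG cells plated 48 h, then exposed in duplicate for 48 h in serum-free induction medium to 8-point half-log series from 100 uM in 0.5% DMSO. ALPP mRNA by TaqMan qRT-PCR, normalized to ACTB/GAPDH/POLR2A; bidirectional fit versus DMSO.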

[3] = read-out: Bcl-2 (BAD) gene, BAD (gene 572); assay: LTEA_HepaRG_BAD: Life Technologies and Expression Analysis (LTEA) Assay for Bcl-2 (BAD) gene using HepaRG (AID 2283469)
In short: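 Read-out: qRT-PCR of BAD mRNA, normalized to three housekeeping genes. Human HepaRG cultures got 48 h chemical exposure in 0.5% DMSO, duplicate eight-point half-log series topping at 100 uM. Gain or loss of signal fitted versus DMSO vehicle.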

[4] = read-out: Bcl-2 (BAX) gene, BAX (gene 581); assay: LTEA_HepaRG_BAX: Life Technologies and Expression Analysis (LTEA) Assay for Bcl-2 (BAX) gene using HepaRG (AID 2283470)
In short: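 qRT-PCR read-out of BAX mRNA, normalized to three housekeeping genes, after 48 h chemical exposure of human HepaRG cells in serum-free induction medium; eight-point half-log series, top 100 uM, 0.5% DMSO vehicle; bidirectional fit versus DMSO.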

[5] = read-out: adenosine kinase (ADK) gene, ADK (gene 132); assay: LTEA_HepaRG_ADK: Life Technologies and Expression Analysis (LTEA) Assay for adenosine kinase (ADK) gene using HepaRG (AID 2283471)
In short: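 Read-out is ADK transcript level measured by qRT-PCR and normalised to three housekeeping genes. Cells are human HepaRG, dosed for 48 h at up to 100 uM in 0.5% DMSO. Gain or loss of signal is fitted against DMSO controls.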

[6] = read-out: Alpha-fetoprotein (AFP) gene, AFP (gene 174); assay: LTEA_HepaRG_AFP: Life Technologies and Expression Analysis (LTEA) Assay for Alpha-fetoprotein (AFP) gene using HepaRG (AID 2283472)
In short: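 qRT-PCR (Fluidigm TaqMan) readout of AFP transcript, normalized to three housekeeping genes, fitted bidirectionally against 0.5% DMSO baseline. HepaRG cells received chemicals for 48 h in serum-free induction medium, top concentration 100 uM, half-log steps.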

[7] = read-out: BCL2L11 (gene 10018); assay: LTEA_HepaRG_BCL2L11: Life Technologies and Expression Analysis (LTEA) Assay for Bcl-2 (BCL2L11) gene using HepaRG (AID 2283473)
In short: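 Differentiated human HepaRG cells were exposed 48 h in serum-free induction medium to eight half-log concentrations up to 100 uM in 0.5% DMSO, in duplicate. BCL2L11 mRNA was quantified by TaqMan qRT-PCR, normalized to ACTB, GAPDH and POLR2A; induction or repression fitted versus DMSO.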

[8] = read-out: Apolipoprotein A-V (APOA5) gene, APOA5 (gene 116519); assay: LTEA_HepaRG_APOA5: Life Technologies and Expression Analysis (LTEA) Assay for Apolipoprotein A-V (APOA5) gene using HepaRG (AID 2283474)
In short: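 Differentiated HepaRG cells in serum-free induction medium, exposed 48 h in duplicate to eight half-log concentrations topping at 100 uM (0.5% DMSO). APOA5 mRNA by Fluidigm TaqMan qRT-PCR, normalized to ACTB, GAPDH and POLR2A; bidirectional fit versus DMSO.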

[9] = read-out: Apoptosis regulator Bcl-2 (Homo sapiens) (UniProt P10415); assay: LTEA_HepaRG_BCL2: Life Technologies and Expression Analysis (LTEA) Assay for Bcl-2 gene using HepaRG (AID 2283475)
In short: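 qRT-PCR read-out (Fluidigm TaqMan) of BCL2 transcript, normalised to three housekeeping genes, after 48 h chemical exposure of HepaRG cells; 8-point half-log series, top 100 uM, 0.5% DMSO vehicle. Gain or loss of signal fitted relative to DMSO baseline.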

[10] = read-out: Bcl-2 (BID) gene, BID (gene 637); assay: LTEA_HepaRG_BID: Life Technologies and Expression Analysis (LTEA) Assay for Bcl-2 (BID) gene using HepaRG (AID 2283476)
In short: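 HepaRG, 48 h exposure, 8-pt half-log series, top 100 uM, 0.5% DMSO vehicle, duplicates. Readout: BID mRNA by TaqMan qRT-PCR; housekeeping-normalized; bidirectional curve fit vs DMSO baseline.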

[11] = read-out: Caspase-3 (Homo sapiens) (UniProt P42574); assay: LTEA_HepaRG_CASP3: Life Technologies and Expression Analysis (LTEA) Assay for cysteine-aspartic acid protease (CASP3) using HepaRG (AID 2283477)
In short: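 Differentiated HepaRG cells, plated 48 h, were treated in duplicate in serum-free induction medium for 48 h with eight half-log concentrations up to 100 uM in 0.5% DMSO. CASP3 mRNA measured by qRT-PCR, normalized to ACTB, GAPDH, POLR2A.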

[12] = read-out: Cytochrome P450 (CYP24A1), CYP24A1 (gene 1591); assay: LTEA_HepaRG_CYP24A1: Life Technologies and Expression Analysis (LTEA) Assay for Cytochrome P450 (CYP24A1) using HepaRG (AID 2283478)
In short: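 HepaRG cells plated 48 h, then exposed in duplicate in serum-free induction medium for 48 h to 8-point half-log series from 100 uM in 0.5% DMSO. CYP24A1 mRNA by Fluidigm qRT-PCR, normalized to ACTB, GAPDH, POLR2A; bidirectional fit versus DMSO.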

[13] = read-out: Cytochrome P450 (CYP1A2), CYP1A2 (gene 1544); assay: LTEA_HepaRG_CYP1A2: Life Technologies and Expression Analysis (LTEA) Assay for Cytochrome P450 (CYP1A2) using HepaRG (AID 2283479)
In short: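 Differentiated human HepaRG cells in serum-free induction medium exposed 48 hours in duplicate to 8 half-log concentrations from 100 uM, 0.5% DMSO. CYP1A2 mRNA quantified by qRT-PCR, normalized to ACTB, GAPDH and POLR2A; bidirectional fitting versus DMSO.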

[14] = read-out: cysteine-aspartic acid protease (CASP8), CASP8 (gene 841); assay: LTEA_HepaRG_CASP8: Life Technologies and Expression Analysis (LTEA) Assay for cysteine-aspartic acid protease (CASP8) using HepaRG (AID 2283480)
In short: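 CASP8 transcript measured by TaqMan qRT-PCR with ACTB/GAPDH/POLR2A normalization, after 48 h chemical exposure of HepaRG cells in serum-free induction medium. Eight concentrations, top 100 uM, half-log steps, 0.5% DMSO vehicle; fits in both directions versus DMSO.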

[15] = read-out: Cytochrome P450 (CYP2B6), CYP2B6 (gene 1555); assay: LTEA_HepaRG_CYP2B6: Life Technologies and Expression Analysis (LTEA) Assay for Cytochrome P450 (CYP2B6) using HepaRG (AID 2283481)
In short: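 Differentiated human HepaRG cells in serum-free induction medium, dosed in duplicate for 48 h over 8 half-log concentrations topping at 100 uM (0.5% DMSO). CYP2B6 mRNA measured by TaqMan qRT-PCR, normalized to ACTB, GAPDH, POLR2A; bidirectional fit versus DMSO.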

[16] = read-out: Cytochrome P450 2C19 (Homo sapiens) (UniProt P33261); assay: LTEA_HepaRG_CYP2C19: Life Technologies and Expression Analysis (LTEA) Assay for CYP2C19 using HepaRG (AID 2283482)
In short: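 Differentiated HepaRG cells in serum-free induction medium exposed 48 h in duplicate, 8 concentrations from 100 uM by half-log steps in 0.5% DMSO. CYP2C19 mRNA measured by TaqMan qRT-PCR, normalized to ACTB, GAPDH, POLR2A. Bidirectional fit versus DMSO.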

[17] = read-out: CYP2C8 (gene 1558); assay: LTEA_HepaRG_CYP2C8: Life Technologies and Expression Analysis (LTEA) Assay for CYP2C8 using HepaRG (AID 2283483)
In short: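 CYP2C8 expression measured by TaqMan qRT-PCR and normalized to three housekeeping genes. HepaRG cultures were treated for 48 h with an eight-point half-log series topping at 100 uM, vehicle 0.5% DMSO, duplicates; fitted both directions against DMSO.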

[18] = read-out: CYP2C9 (gene 1559); assay: LTEA_HepaRG_CYP2C9: Life Technologies and Expression Analysis (LTEA) Assay for CYP2C9 using HepaRG (AID 2283484)
In short: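 CYP2C9 transcript level, quantified by TaqMan qRT-PCR against three housekeeping genes, was fitted bidirectionally relative to 0.5% DMSO. HepaRG cultures were treated 48 h, in duplicate, at eight half-log concentrations topping at 100 uM.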

[19] = read-out: CYP2E1 (gene 1571); assay: LTEA_HepaRG_CYP2E1: Life Technologies and Expression Analysis (LTEA) Assay for CYP2E1 using HepaRG (AID 2283485)
In short: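 CYP2E1 transcript was measured by TaqMan qRT-PCR in human HepaRG cultures after 48 h chemical exposure (top 100 uM, half-log steps, 0.5% DMSO vehicle). Housekeeping-gene normalization; gain or loss fitted relative to DMSO baseline.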

[20] = read-out: CYP4A11 (gene 1579); assay: LTEA_HepaRG_CYP4A11: Life Technologies and Expression Analysis (LTEA) Assay for CYP4A11 using HepaRG (AID 2283486)
In short: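 Differentiated HepaRG cells, 48 h after plating, exposed in duplicate for 48 h to 8 half-log concentrations up to 100 uM in 0.5% DMSO in serum-free induction medium. CYP4A11 mRNA measured by TaqMan qRT-PCR, normalized to ACTB, GAPDH and POLR2A.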

Measured: AC50

Chain of Apoptosis regulator Bcl-2 (Homo sapiens) (P10415 whole entry, looked up): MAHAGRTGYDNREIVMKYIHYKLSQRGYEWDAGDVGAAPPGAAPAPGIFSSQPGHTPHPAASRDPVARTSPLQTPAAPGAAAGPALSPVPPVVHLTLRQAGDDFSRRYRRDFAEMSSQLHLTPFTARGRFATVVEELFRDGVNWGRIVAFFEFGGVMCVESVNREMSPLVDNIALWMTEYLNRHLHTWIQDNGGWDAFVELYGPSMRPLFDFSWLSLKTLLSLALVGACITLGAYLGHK
Chain of Cytochrome P450 2C19 (Homo sapiens) (P33261 whole entry, looked up): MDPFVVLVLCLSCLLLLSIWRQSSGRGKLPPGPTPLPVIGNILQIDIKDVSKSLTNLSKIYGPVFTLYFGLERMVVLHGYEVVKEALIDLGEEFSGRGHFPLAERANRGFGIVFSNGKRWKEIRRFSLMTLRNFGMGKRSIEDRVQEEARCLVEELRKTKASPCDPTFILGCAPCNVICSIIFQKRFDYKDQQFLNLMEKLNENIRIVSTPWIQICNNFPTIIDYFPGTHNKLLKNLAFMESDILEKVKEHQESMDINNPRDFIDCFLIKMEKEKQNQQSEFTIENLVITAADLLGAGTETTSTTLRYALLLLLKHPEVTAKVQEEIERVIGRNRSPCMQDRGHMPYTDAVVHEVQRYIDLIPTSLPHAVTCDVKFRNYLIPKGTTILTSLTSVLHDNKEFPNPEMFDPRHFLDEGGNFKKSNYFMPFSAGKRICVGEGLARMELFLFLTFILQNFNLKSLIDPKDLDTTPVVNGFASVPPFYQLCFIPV
Chain of Caspase-3 (Homo sapiens) (P42574 whole entry, looked up): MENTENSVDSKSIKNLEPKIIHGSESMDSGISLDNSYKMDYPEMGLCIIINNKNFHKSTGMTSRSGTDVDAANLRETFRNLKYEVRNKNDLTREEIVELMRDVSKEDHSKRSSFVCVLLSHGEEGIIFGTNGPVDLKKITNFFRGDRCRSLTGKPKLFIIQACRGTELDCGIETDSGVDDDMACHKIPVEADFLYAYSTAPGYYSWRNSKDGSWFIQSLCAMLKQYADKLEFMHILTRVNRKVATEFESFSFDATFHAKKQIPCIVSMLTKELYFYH

COC(=O)CCCCC(=O)OC
inactive: [1] | [2] | [3] | [4] | [5] | [6] | [7] | [8] | [9] | [10] | [11] | [12] | [13] | [14] | [15] | [16] | [17] | [18] | [19] | [20]

COc1ccc([N+](=O)[O-])cc1N
inactive: [1] | [2] | [3] | [4] | [5] | [6] | [7] | [8] | [9] | [10] | [11] | [12] | [14] | [16] | [17] | [18] | [19] | [20]
active: [13] 50 µM | [15] 20.7 µM

NC(=O)N1C(=O)C(C(=O)c2cc(Cl)cs2)c2cc(F)c(Cl)cc21 (stereo not drawn)
inactive: [3] | [4] | [6] | [7] | [10] | [12]
active: [1] 50 µM | [2] 50 µM | [5] 17.5 µM | [8] 35.1 µM | [9] 50 µM | [11] 19.1 µM | [13] 4.16 µM | [14] 19.2 µM | [15] 16.3 µM | [16] 22.4 µM | [17] 50 µM | [18] 22.4 µM | [19] 13.2 µM

CCC(=C(c1ccc(O)cc1)c1ccc(OCCN(C)C)cc1)c1ccccc1
inactive: [2] | [3] | [4] | [6] | [8] | [9] | [10] | [12] | [13] | [18] | [19]
active: [5] 75.2 µM | [7] 82.9 µM | [11] 89.8 µM | [14] 75.9 µM | [15] 3.08 µM | [16] 91.4 µM | [17] 2.39 µM | [20] 84.4 µM

Source: PubChem BioAssay (EPA / NIEHS)
